# Assay outcomes (PubChem BioAssay)
# Rows were chosen to be rich in hits. Some 8.7% of all compounds tested hit in one or more screens of this group.
# BAZ2B block – BAZ2B (human) inhibition | hit rate 4.4% among 360,000 | AlphaScreen BAZ2B-H3K14Ac peptide displacement | Q9UIF8 | Potency, µM (series often up to 114 µM), without a hit: at the highest dose activity change, negative = inhibition, hits mostly inhibitors | AID 504333; note: % is set by controls: 0 for no effect and ±100 for the full control effect; nearly all actives have a fitted effect of over 60% in size
#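 In this displacement format the biotinylated H3(5-23) peptide acetylated at Lys14 serves as ligand at 50 nM, with BAZ2B at 50 nM in PBS pH 7.4 containing 0.01% Tween-20. Donor and acceptor beads are 10 ug/mL final.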
# JMJD2A Tudor – JMJD2A Tudor domain (human) inhibition. O75164. AlphaScreen JMJD2A-Tudor / H3K4me3 peptide binding. Potency, µM (highest dose often 114 µM), for inactives: top-dose activity change, negative = inhibition, actives largely listed as inhibitors. hit rate 4.4% among 390,000. AID 504339; note: % is set by controls: 0 for no effect and ±100 for the full control effect; nearly all actives have a fitted effect of over 50% in size
# 12-LOX inh – blocks human arachidonate 12S-lipoxygenase; P18054; purified 12hLO, xylenol orange hydroperoxide absorbance; Potency, µM (doses to about 108 µM), for inactives: at the top dose activity change, negative = inhibition, most hits filed as inhibitors; hit rate 1.1% among 580,000; AID 1671190; note: % is set by controls: 0 for no effect and ±100 for the full control effect
#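 Hydroperoxide product was detected by ferrous iron/xylenol orange as the 573 to 405 nm absorbance ratio. Arachidonic acid at 40 uM (final) was turned over for 30 min at room temperature by 150 nM human 12hLO, pH 7.0 Hepes buffer, after 15 min compound preincubation.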
# G9a inh – inhibitors of human histone lysine methyltransferase G9a; Q96KQ7; G9a H3K9 monomethylation, AlphaScreen, 2 h; Potency, µM (top dose mostly 102 µM), inactives show at the highest dose activity, negative = inhibition, most hits filed as inhibitors; hit rate 8.8% among 350,000; note: % is set by controls: 0 for no effect and ±100 for the full control effect; nearly all actives have a fitted effect of over 75% in size
# Target sequence (Q96KQ7 913-1193 limits assumed): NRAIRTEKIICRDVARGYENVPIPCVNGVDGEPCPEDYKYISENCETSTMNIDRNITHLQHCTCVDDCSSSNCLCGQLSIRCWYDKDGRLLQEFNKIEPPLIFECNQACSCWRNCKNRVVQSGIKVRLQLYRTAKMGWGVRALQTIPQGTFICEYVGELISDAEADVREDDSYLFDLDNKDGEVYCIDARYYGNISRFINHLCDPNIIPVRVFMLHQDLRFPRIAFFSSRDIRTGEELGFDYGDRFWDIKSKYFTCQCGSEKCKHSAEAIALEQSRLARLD
#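 Readings reflect AlphaScreen signal from monomethyl-H3K9 antibody detection. HMT at 20 nM; substrate b-H3K9 500 nM; cofactor SAM 20 uM; 2 h RT reaction; compounds tested as titrations in qHTS with 15 min preincubation.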
# HP1b chromo inh – inhibitors of HP1-beta chromodomain binding to methylated histone tails. AlphaScreen HP1-beta / biotin-H3K9me3 peptide binding. Potency, µM (top dose mostly 114 µM), for inactives: top-dose activity change, negative = inhibition, usual class: inhibitors. hit rate 0.56% among 390,000. AID 540317; note: nearly all actives have a fitted effect of over 70% in size
# Target sequence (P83916 whole entry, looked up): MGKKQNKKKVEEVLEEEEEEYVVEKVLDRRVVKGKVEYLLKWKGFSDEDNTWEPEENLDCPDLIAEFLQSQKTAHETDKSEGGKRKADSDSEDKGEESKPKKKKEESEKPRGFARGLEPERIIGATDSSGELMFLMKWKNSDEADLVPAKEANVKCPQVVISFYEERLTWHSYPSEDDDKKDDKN
#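 AlphaScreen: HP1-beta (50 nM) preformed 30 min with biotin-H3(1-18)K9me3 peptide (50 nM) in PBS pH 7.4, 0.01% Tween-20. Compound added for 30 min at RT, then streptavidin donor/nickel chelate acceptor beads (10 ug/mL) for 30 min.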
# Sfp inh – blocks B. subtilis Sfp PPTase activity. Potency, µM, inactives show largest response in the series, negative = inhibition, hits mostly inhibitors. Q9F4F7. Biochemical Sfp PPTase activity, qHTS. hit rate 3.5% among 310,000;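 note: the enzyme is Sfp with the accession as filed and its product quenches rhodamine fluorescence; 0% = enzyme reaction without inhibitor and -100% = no enzyme wells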
#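 Reaction rates are the 30-min fluorescence difference (ex 525, em 598 nm) in wells containing 15 nM Sfp, 5 uM rhodamine-CoA and 12.5 uM BHQ-2-YbbR at pH 7.6 with 10 mM MgCl2.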
# * hit, by the source's call; ? = inconclusive; . = no result shown; ! = repeats disagree; [ ] = remark or other dose. Calls come from the whole dose curve; as a rule, active = well fitted curve in the direction sought with a large enough effect; inconclusive = small, poorly fitted or top-dose-only effect, or another doubt; inactive = no such curve, though single readings can be large; an effect the other way counts as inactive or inconclusive. Potency is the fitted concentration of half-maximal effect.
SMILES,BAZ2B block,JMJD2A Tudor,12-LOX inh,G9a inh,HP1b chromo inh,Sfp inh
O=C(Nc1ccc2oc(-c3cccnc3)nc2c1)c1cc(Cl)ccc1Cl,.,.,30%,.,.,.
Cc1ccc(CN(C(=O)Cn2nnc3ccccc32)C(C(=O)NCc2ccco2)c2ccc(C)o2)cc1 (stereo unspecified),-4%,-10%,26%,-4%[59 µM],33%,19%
COc1cc(/C=C2\C(=O)NN(c3ccc(C)cc3)C2=O)cc([N+](=O)[O-])c1O,40µM*,?,?,14µM*,?,-11%
O=C(N/N=C/c1ccc(N2CCOCC2)cc1)c1ccc(O)cc1,-9%,-7%,15%,.,44%,0%
O=C(c1ccccc1)c1nc2c(n1O)CCCCC2,79µM*,-13%,-18%,56µM*,15%,3%
Cc1ccccc1C(=O)NC(CC(C)C)C(=O)OCc1cc(=O)n2cc(Br)ccc2n1 (stereo unspecified),-3%,-10%,2%,24%[59 µM],16%,-12%
CCO/C(C)=C1\C(=O)Nc2ccccc21,7%,-8%,-5%,50µM*,40%,6%
CC1=C[C@@H](CN2CCC(O)CC2)[C@H](C(C)C)C[C@H]1Cc1nnc(-c2ccc(N(C)C)cc2)o1,.,.,14%,.,.,.
Clc1ccc(OCCCCN2CCCCC2)cc1,50µM*,1µM*,.,10µM*,?,-20%
COc1ccccc1N1C(=N)S/C(=C\c2ccc(-c3ccccc3C(=O)O)o2)C1=O,?,?,-23%,16µM*,-13%,?
CCOc1ccc(-c2nc(S(=O)(=O)c3ccccc3)c(N3CCC(C(N)=O)CC3)o2)cc1,?,71µM*,?,.,?,-9%
CCc1cccc2c(C(=O)COC(=O)c3cccs3)c[nH]c12,.,.,5%,.,.,.
CC(C)CCN1CCn2c(nnc2-c2ccc(Cl)cc2)C1,.,.,9%[6.33 µM],.,.,.
COc1ccc(S(=O)(=O)Nc2nc3ccccc3nc2NCc2ccccc2OC)cc1,.,.,-11%,.,.,.
CCn1cc(/C=C/c2cc[n+](C)cc2)c2ccccc21,?,-4%,?,-25%[2.33 µM],42%,-8%
CC(C)(C)NC(NC(=O)c1ccccc1Cl)C(Cl)(Cl)Cl (stereo unspecified),.,.,-9%,.,.,.
CCOC(=O)Cc1cc(=O)n(-c2nc3ccccc3s2)[nH]1,0%,-32%,7.9µM*,32µM*,14%,-21%
Cc1cc(OCCOCCN(C)CCO)cc(C)c1Cl,-4%,-12%,468%,-15%,33%,15%
CS(=O)(=O)N1CCN(C(=O)CCC2CCN(c3cc(NC4CC4)ncn3)CC2)CC1,.,.,5%,.,.,.
COc1cc(Cl)cc(NC(=O)CCN2CCN(C)CC2)c1,-6%,-16%,-43%,50µM*,24%,-15%
COc1ccc(/C=C/C2=CC(C)(C)NC(=S)N2)cc1,-14%,-8%[57.1 µM],?,8.9µM*,14%,6%
N#Cc1c(NC(=O)c2ccco2)sc2c1CCC2,-17%,50µM*,-84%,89µM*,?,-4%
Cc1cnc(C(=O)Nc2nnc(C(C)C)s2)cn1,50µM*,0.28µM*,5%,1µM*,28%,?
N#Cc1c(-c2ccccc2)cc(-c2ccccc2)nc1SCCC(=O)O,3%,-22%,0%,.,-11%,45µM*
CN(C)C[C@@H]1CN(c2ccccn2)C[C@H]1NC(=O)c1ccoc1,.,.,33%,.,.,.
SMILES,BAZ2B block,JMJD2A Tudor,12-LOX inh,G9a inh,HP1b chromo inh,Sfp inh
Cc1cc(Cl)ccc1OCC(=O)N[C@@H](Cc1ccccc1)c1nc2ccccc2[nH]1,56µM*,-17%,?,?,34%,7%
COc1ccccc1-c1nnc2n1N=C(c1ccc(O)c(O)c1)CS2,50µM*,?,.,?,-2%,-20%
CC(=O)Nc1nc(-c2ccc3c(c2)CCN3S(C)(=O)=O)cs1,?,-16%,-16%,.,-15%,56µM*
COC[C@@H]1CN(C(=O)COc2ccc(F)cc2)C[C@H]1c1ccccn1,.,.,-3%,.,.,.
Cn1nc(C2CCN(C(=O)[C@H]3CC(=O)NC(=O)N3)CC2)n(-c2ccccc2)c1=O,.,.,16%,.,.,.
CCCNc1c(NC(=O)Nc2cc(C)cc(C)c2)c(=O)oc2ccccc12,.,.,22%,.,.,.
COc1ccc(CCNc2nc(-c3sc(N)nc3C)cs2)cc1OC,50µM*,56µM*,-13%,?,?,-13%
CCNc1nc(NCC)n2c(SCC(=O)Nc3cc(OC)ccc3OC)nnc2n1,6%,-21%,3%,9%[0.501 µM],2%,.
c1ccc(CNc2ncncc2-c2ccc3c(c2)OCO3)cc1,.,.,25µM*,4%[0.501 µM],.,-8%
COc1ccc([C@H]2Cc3cccc(O)c3C(=O)O2)cc1O,-1%,-11%,2%,13%[2.33 µM],42%,.
Cc1cccc(NC(c2ccccc2C)c2ccc3ccc(C)nc3c2O)n1 (stereo unspecified),22µM*,?,-1%,?,-13%,.
CC(=O)c1cccc(NC(=O)/C(=C\c2cccnc2)NC(=O)c2ccccc2)c1,-2%,8%,?,14%,24%,17%
O=[N+]([O-])c1cc(Br)c2nsnc2c1N1CCOCC1,32µM*,40µM*,-16%,.,20µM*,-3%
CC(C)c1noc(-c2cn(C3CCN(C(=O)c4ccco4)CC3)nn2)n1,.,.,9%,.,.,.
O=c1[nH]cc(N2CCCCCC2)c(=O)[nH]1,1%,-1%,-3%,50µM*,50%,-4%
CC(C)OC(=O)c1c(NC(=O)C2CC=CCC2C(=O)O)sc2c1CCCCC2 (stereo unspecified),?,-28%,?,45µM*,-28%,11%
O=C(NC1CCCC1)c1noc(-c2ccc[nH]c2=O)n1,.,.,2%,.,.,.
c1ccc(-c2cc(N3CCOCC3)nc3ccccc23)cc1,50µM*,3.2µM*,?,4.5µM*,9%,56µM*
CCn1c(C2CCN(Cc3ccccc3)CC2)n[nH]c1=S,7%,3.5µM*,-14%,-51%,32%,6%
COc1ccc2c(c1)CCCC(Br)C2=O (stereo unspecified),.,50µM*,40µM*,.,?,.
COc1ccc(-c2n(CC(=O)OC3CC(C)CCC3C(C)C)c3ccccc3[n+]2C)cc1 (stereo unspecified),?,-11%,-13%,1.1µM*,24%,6%
Cc1ccc(OC(C)C(=O)Nc2ccccc2C(=O)N2CCN(C)CC2)cc1 (stereo unspecified),-22%,-4%,?,40µM*,2%,12%
N#CC(C(=O)CSc1ccc2c(c1)OCCO2)c1nc(-c2ccccc2)cs1 (stereo unspecified),.,.,10µM*,.,.,.
Cc1ccc2nc(C)c(CN3CCN(c4ccc([N+](=O)[O-])cc4Cl)CC3)n2c1,40µM*,.,-15%,50µM*,.,-2%
CC1CCN(CCOc2ccc(C(=O)c3ccccc3)cc2)CC1,?,?,?,7.1µM*,20%,-21%
Cc1ccc(C2=NC3(CCN(C(=O)COc4ccc(F)cc4)CC3)ON2)cc1,.,.,-2%,.,.,.
C=CCOc1cccc(-c2nnc(CCC(=O)NC(C)c3ccccc3)c(=O)[nH]2)c1 (stereo unspecified),.,.,38%,.,.,.
